From PubChem
FBPA Giardia inh: Giardia lamblia aldolase inhibition | A8B2U2 | purified Giardia FBPA | Potency, µM (doses to about 59.6 µM), actives largely listed as inhibitors | 0.71% of 290,000 active | AID 2451; further: nearly all actives have a fitted effect of over 55% in size
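40 nM FBPA preincubated 10 min at RT with compound (up to 57.5 uM final), then substrate plus GAPDH/TPI/NAD/arsenate coupling and diaphorase/resazurin added. Fluorescence read after 20 min at RT, 525/598 nm.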
LmPK inh: blocks Leishmania mexicana pyruvate kinase activity; Q27686; purified LmPK, Kinase-Glo ATP luminescence, 1 h; Potency, µM (titrated, usually from 57.5 µM), most hits filed as inhibitors; 0.37% of 290,000 active; AID 1721
Target sequence (Q27686 whole entry, looked up): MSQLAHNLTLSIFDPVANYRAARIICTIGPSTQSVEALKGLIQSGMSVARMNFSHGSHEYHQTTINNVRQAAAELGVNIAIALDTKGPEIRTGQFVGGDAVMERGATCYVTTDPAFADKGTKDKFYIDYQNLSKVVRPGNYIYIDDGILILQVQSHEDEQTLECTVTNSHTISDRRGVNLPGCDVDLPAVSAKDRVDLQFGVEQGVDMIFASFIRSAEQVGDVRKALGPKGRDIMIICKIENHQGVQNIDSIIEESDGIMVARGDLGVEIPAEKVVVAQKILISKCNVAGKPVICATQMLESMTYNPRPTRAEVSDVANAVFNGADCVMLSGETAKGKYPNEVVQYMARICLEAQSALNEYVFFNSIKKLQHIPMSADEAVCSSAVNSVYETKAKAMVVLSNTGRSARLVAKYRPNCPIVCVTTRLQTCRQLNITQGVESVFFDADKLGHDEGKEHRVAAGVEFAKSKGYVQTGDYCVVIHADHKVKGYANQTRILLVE
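Pyruvate kinase activity monitored as ATP production (luciferase luminescence). Conditions: 0.1 nM enzyme, 0.5 mM PEP, 0.1 mM ADP, 1 h, RT; normalized against uninhibited and no-enzyme wells.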
Shiga inhibitor: inhibitors of Shiga toxin in Vero cells; Vero cells, Shiga toxin protein synthesis inhibition reporter; inhibition, % at 38.7 µM; 9.2% of 290,000 active; in the data active means inhibition mostly above about 28%, no sharp cut-off; inactive means mostly below about 43%
CHX counter: counter-screen for Shiga toxin inhibitors: cycloheximide protein synthesis inhibition | cell reporter, cycloheximide protein synthesis inhibition counterscreen | max response, % | 12% of 300,000 active; in the data active means max response mostly above about 13%, no sharp cut-off; inactive means mostly below about 14%; further: read at 38.3 µM for the half of the compounds with a filed dose
NS1 inh: inhibitors of influenza NS1 protein function | Potency, µM (highest dose often 46.1 µM) | 0.4% of 270,000 active; calls by dose curve; further: actives are rising curves; nearly all actives have a fitted effect of over 50% in size
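Compounds were scored for reversing the slow growth caused by influenza A NS1 in S. cerevisiae, measured by optical density at 600 nm. Assay medium contained 2% galactose at pH 6.0; NS1-free yeast of the same strain were the positive control.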
Of the large screens only hits and unclear results are named; the others gave an inactive call. Only some compounds are listed: those with a hit (about 14% of all), similar ones and a draw of the others. Unless noted, the call rests on the fitted dose curve; in most records, active means well fitted curve in the direction sought with a large enough effect; inconclusive means small, poorly fitted or top-dose-only effect, or another doubt; inactive means no such curve, though single readings can be large; an effect the other way counts as inactive or inconclusive.

Nc1ccn(Cc2ccccc2)n1	none (no result: NS1 inh)
C=CCn1c(C)cc(C(=O)COC(=O)[C@@H](NC(=O)c2ccccc2Cl)C(C)C)c1C	Shiga inhibitor 19, CHX counter 40
Cc1ccc2oc(C(=O)NCC(c3ccco3)N3CCCC3)c(C)c2c1 (centres undefined)	CHX counter 20.4 (no result: FBPA Giardia inh)
CCOc1ccc(S(=O)(=O)N(CC(=O)N2CCC(C(N)=O)CC2)c2ccc(F)cc2)cc1	none (no result: FBPA Giardia inh)
CC(C)c1c(Cl)c(O)c(-c2ccccc2)c(=O)n1-c1ccc(F)cc1	FBPA Giardia inh inconclusive
CC(C)c1ccc(C2NC(C(=O)O)CS2)cc1 (centres undefined)	FBPA Giardia inh inconclusive
O=C(O)c1cccc(NC(=S)NC(=O)c2ccc3ccccc3c2)c1	Shiga inhibitor 70.9, CHX counter 42.0
COc1cc2c(cc1OC)C(C)N(S(=O)(=O)c1ccc(Cl)nc1)CC2 (centres undefined)	none (no result: FBPA Giardia inh)
CC(C)(C)c1ccc(C(=O)c2cn[nH]c2-c2ccccc2O)cc1	Shiga inhibitor 58, CHX counter 42
Cc1ccccc1NC(=O)CCNS(=O)(=O)c1cccc2nsnc12	none
CCc1ccc(CN(C)C(=O)CCc2nnc(Cc3cccc(C)c3)o2)nc1	none
Fc1ccc(NC(=S)Nc2cccc3ccccc23)cc1	FBPA Giardia inh inconclusive, Shiga inhibitor 69.8, CHX counter 42.2
c1csc(-c2ccc3ccccc3n2)c1	CHX counter 33
CCc1ccccc1NC(=O)Nc1ccc2c(c1)OCO2	LmPK inh inconclusive, CHX counter 35
O=C(Nc1ccccc1Cl)C1(c2ccccc2)CC1(Cl)Cl (centres undefined)	none
CC1CCN(C(=O)Cn2nnc(-c3cccs3)n2)CC1	Shiga inhibitor 68, CHX counter 39
CSCCC(NC(=O)COc1ccccc1)C(=O)N1CCCC(C)C1 (centres undefined)	none
COC(=O)c1c(CSc2cccc(C)c2)noc1C(=O)NCc1ccco1	CHX counter 21.5
O=c1cccccc1NN=C1CCCCCC1	Shiga inhibitor 82.3, CHX counter 23.3
CSc1nsc(SCC(=O)N2CCCCC2)n1	Shiga inhibitor 93, CHX counter 53 (no result: NS1 inh)
CC(=O)c1c(C)[nH]c(C(=O)OCc2ccccc2)c1C	Shiga inhibitor 120, CHX counter 38
O=C(Nc1nc2ccccc2[nH]1)c1cccc([N+](=O)[O-])c1	Shiga inhibitor 58.5, CHX counter 46.6
CCn1ncc(Br)c1C(=O)Nc1cc(C)cc(C)c1	none
Cc1cc(=O)oc2cc(OC(C)C(=O)N3CCCc4ccccc43)ccc12 (centres undefined)	CHX counter 24
COc1ccc(C2c3[nH]c4ccccc4c3CCN2C(=O)c2ccc(=O)n(C)n2)c(F)c1 (centres undefined)	CHX counter 26
Cc1ccc(-n2c(CCC(=O)O)ccc2-c2cccs2)cc1	Shiga inhibitor 97, CHX counter 25
Cc1ccc(NC(=O)c2nnn(-c3cc(C)cc(C)c3)c2N)cc1	Shiga inhibitor 130, CHX counter 38
O=C1/C(=C\c2ccc(Br)o2)Cc2ccccc21	Shiga inhibitor 53, CHX counter 73
Nc1c(C(=O)c2ccc(Br)cc2)oc2ccccc12	Shiga inhibitor 45, CHX counter 30
COC(=O)c1ccc(-c2ccc(C(c3c(C)[nH][nH]c3=O)c3c(C)[nH][nH]c3=O)o2)cc1	FBPA Giardia inh 4.46µM (no result: NS1 inh)
O=C1CC(c2ccccc2)CC2=C1C(c1ccccn1)Nc1ccccc1N2 (centres undefined)	none
CCOCCCn1c(=S)[nH]c2cc(C(=O)N3CCN(c4ccccc4)CC3)ccc2c1=O	none
COC(=O)CC1C2(C)CC34OC5(C)O[C@@]6(C7/C(=C(/OC)C(C)C)C(=O)OC(c8ccoc8)[C@@]7(C)C(OC(=O)C(C)C)C(OC)[C@]6(O5)[C@@]13C)C(OC)[C@]4(OC)C2OC(C)=O (some centres undefined)	none (no result: LmPK inh, Shiga inhibitor, CHX counter, NS1 inh)
O=C(Cn1c(=O)oc2ccc(Cl)cc21)Nc1ccon1	none
COc1ccc(C(=O)NCC2CCCO2)cc1 (centres undefined)	Shiga inhibitor 54, CHX counter 36
Cc1ccc2nc(NC(=O)COC(=O)CSc3nc(C)cc(C)n3)sc2c1	Shiga inhibitor 78, CHX counter 41
O=C(Nc1cccnc1)c1c(F)cccc1F	none
Cc1ccc(NC2Nc3cc(C)nn3S2)c(C)c1 (centres undefined)	Shiga inhibitor 83, CHX counter 57 (no result: NS1 inh)
O=C(NCCc1c[nH]c2ccccc12)c1cnccn1	Shiga inhibitor 38 (no result: NS1 inh)
O=C(O)c1ccccc1C(c1ccc(O)cc1)c1ccc(O)cc1	none
Cn1c(SCC(=O)c2ccccc2)nnc1-c1ccncc1	none
Cc1ccc(Nc2nc3ccccc3c(=O)s2)cc1C	NS1 inh inconclusive
O=c1c(-c2ccc(F)cc2)nc2cnc(N3CCOCC3)nc2n1C[C@H]1CCCO1	none (no result: LmPK inh, Shiga inhibitor, CHX counter, NS1 inh)
O=C(COc1ccc(Br)cc1Br)NC(=S)N1CCCc2ccccc21	CHX counter 48
Nc1cccc(-c2nc3ccc(C(=O)c4ccccc4)cc3[nH]2)c1	Shiga inhibitor 61, CHX counter 33
Cc1ccc(NC(=O)Cn2cnc3cc([N+](=O)[O-])ccc3c2=O)c(Cl)c1	none
CN(C)C(CNC(=O)CNC(=O)c1ccc(Br)cc1)c1ccccc1 (centres undefined)	none (no result: NS1 inh)
O=C(NCCCc1ccccc1)c1cnc2n(c1=O)CCS2	Shiga inhibitor 63, CHX counter 38
O=C(Cc1ccccc1)NNC(=O)C1CC=CCC1 (centres undefined)	none
CCOC(=O)C1=C(C)OC(N)=C(C#N)C1c1cc2cc(C)ccc2nc1N1CCCCC1 (centres undefined)	FBPA Giardia inh inconclusive, Shiga inhibitor 45.5
COc1ccc(CCN(C)C(=O)CN2C(=O)c3ccccc3S2(=O)=O)cc1OC	none
Cc1ccccc1C1c2[nH]c3ccccc3c2CCN1C(=O)c1ccc(=O)n(C)n1 (centres undefined)	none
COc1ccc(-n2nc(C(=O)Nc3nc4ccc(OC)cc4s3)c3ccccc3c2=O)cc1	none
N/C(=N\OC(=O)COc1ccc(Br)cc1Cl)c1cccnc1	Shiga inhibitor 92.5, CHX counter 45.3
COc1ccc(OC)c(C2C(C(=O)c3ccco3)=C(O)C(=O)N2CC2CCCO2)c1 (centres undefined)	none
COC(=O)c1cnn2c3c(c(C)nc12)CCCC3	Shiga inhibitor 73, CHX counter 59
O=C(C1CCN(c2ccc(N3CCOCC3)nn2)CC1)N1CCN(c2ccc(F)cc2)CC1	Shiga inhibitor 71
Cc1ccc(C(=O)NNC(=O)c2ccc(NC(=O)C(C)(C)C)cc2)cc1	none
CCn1c(C)nc2cc(C(=O)OC(C(F)(F)C(F)F)C(F)(F)C(F)F)ccc21	Shiga inhibitor 70.3, CHX counter 45.5
COCc1ccc(C(=O)N2CCCC(CCC(=O)NCc3ccccc3F)C2)o1 (centres undefined)	none
O=C(CSc1nc2ccccc2n1S(=O)(=O)c1ccccc1)N1CCCC1	Shiga inhibitor 48, CHX counter 13
